The text below walks through data of paper PMC4336329 (PLoS ONE, 2015).

The campaign covered roughly 310,000 compounds. About 14,000 (4.5%) showed an effect of 50% or more. Effects have a minus sign here. Only a selection was taken, and strong results are over-represented in it overall.
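Note: peak tail current of the secondary pulse compared with the same well before compound.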

The target in this experiment is human ether-à-go-go-related gene (hERG) potassium channel (human, UniProt Q12809). As to the kind of experiment: primary screen, population patch clamp on CHO cells stably expressing hERG; higher = less effect of the substance.
Sequence of human ether-à-go-go-related gene (hERG) potassium channel (Q12809 whole entry, looked up): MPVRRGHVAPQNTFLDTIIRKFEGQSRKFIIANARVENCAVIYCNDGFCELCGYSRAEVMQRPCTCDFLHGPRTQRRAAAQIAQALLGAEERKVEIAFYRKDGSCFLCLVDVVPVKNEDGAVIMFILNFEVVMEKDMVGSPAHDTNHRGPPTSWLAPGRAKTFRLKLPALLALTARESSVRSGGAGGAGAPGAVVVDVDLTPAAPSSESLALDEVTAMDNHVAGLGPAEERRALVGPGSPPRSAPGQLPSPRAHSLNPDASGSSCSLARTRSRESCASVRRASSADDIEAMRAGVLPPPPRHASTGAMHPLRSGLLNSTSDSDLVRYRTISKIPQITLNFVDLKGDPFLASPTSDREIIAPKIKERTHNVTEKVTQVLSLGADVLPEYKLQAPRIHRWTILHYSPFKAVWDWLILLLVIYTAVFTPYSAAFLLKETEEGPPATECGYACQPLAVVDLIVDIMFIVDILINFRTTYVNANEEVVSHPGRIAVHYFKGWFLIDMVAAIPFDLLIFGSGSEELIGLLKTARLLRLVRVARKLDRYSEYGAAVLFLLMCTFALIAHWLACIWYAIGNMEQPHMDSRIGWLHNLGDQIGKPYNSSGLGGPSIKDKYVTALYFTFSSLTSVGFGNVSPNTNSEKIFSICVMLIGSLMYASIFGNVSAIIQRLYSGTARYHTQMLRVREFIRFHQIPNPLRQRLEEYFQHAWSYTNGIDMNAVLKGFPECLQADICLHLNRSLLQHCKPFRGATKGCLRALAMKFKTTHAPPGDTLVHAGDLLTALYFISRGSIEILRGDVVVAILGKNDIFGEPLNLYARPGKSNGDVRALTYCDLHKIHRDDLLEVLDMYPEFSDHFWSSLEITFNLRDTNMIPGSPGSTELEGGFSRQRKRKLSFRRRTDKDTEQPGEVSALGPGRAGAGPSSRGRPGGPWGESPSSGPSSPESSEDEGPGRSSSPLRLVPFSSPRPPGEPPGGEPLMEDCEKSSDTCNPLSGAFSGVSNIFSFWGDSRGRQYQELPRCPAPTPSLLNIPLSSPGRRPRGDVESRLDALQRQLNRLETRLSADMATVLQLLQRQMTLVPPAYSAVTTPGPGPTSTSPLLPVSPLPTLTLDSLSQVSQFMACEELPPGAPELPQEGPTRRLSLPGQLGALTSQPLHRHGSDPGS
For `CCOC(=O)C1CCCN(c2c(Nc3ccc(C)c(C)c3)c(=O)c2=O)C1` (stereo not shown), the “hERG current change (%, negative = inhibition) at 10uM” value is on record as -25.1%.
On to `CC1CCN(CCCNC(=O)C2CCC(CNS(=O)(=O)c3ccccc3)CC2)CC1` (stereo not shown), for which the “hERG current change (%, negative = inhibition) at 10uM” value is recorded as 5.02%.
In the case of `CCOC(=O)C1CCN(C(=O)Cn2nc(C)n3nc(-c4ccc(CC)cc4)cc3c2=O)CC1`, the “hERG current change (%, negative = inhibition) at 10uM” value is reported as 5.33%.
On to `Cc1cc(N2CCN(C)CC2)nc2ccc(NC(=O)CCC(=O)NCc3ccco3)cc12`, for which the “hERG current change (%, negative = inhibition) at 10uM” value was found to be 7.05%.
As for `CC(C)CN(C(=O)CN(C)C(=O)Cc1ccccc1Cl)c1c(N)n(CC(C)C)c(=O)[nH]c1=O`, the “hERG current change (%, negative = inhibition) at 10uM” value was 20.7%.
`CCOC(=O)c1sc(N(Cc2ccccc2)C(=O)COC(=O)c2cnccn2)nc1C`: the “hERG current change (%, negative = inhibition) at 10uM” value is 0.26%.
In the case of `COc1ccc(Cc2nnc(N)s2)cc1` it was 15.3%; in that of `Cl.c1ccc(CN2CCC3(CCCc4ccccc43)CC2)cc1`, -69.6%; in that of `c1ccc(C(c2ccccc2)c2noc(CN3CCC(c4ccncc4)CC3)n2)cc1`, -32.7%.
Consider `CCN1C(=NCCCCO)N[C@@H](c2cccc(F)c2)C(C(=O)OC)=C1C`, for which the “hERG current change (%, negative = inhibition) at 10uM” value was 6.82%.
`O=C(CN(C(=O)CCC(=O)Nc1ccccn1)c1ccc2c(c1)OCCO2)NCCc1ccccc1`: the “hERG current change (%, negative = inhibition) at 10uM” value was 2.29%.
As to `CCCc1cc(N2CCCC(C(=O)NCC)C2)n2ncnc2n1` (stereo not shown), the “hERG current change (%, negative = inhibition) at 10uM” value is -27.3%.
Take `CCC(C)(C(=O)Nc1ccccc1C)N(C(=O)CNC(C)=O)c1ccc(C)cc1` (stereo not shown): the “hERG current change (%, negative = inhibition) at 10uM” value is given as 14.8%.
In the case of `COc1cccc(CNC(=O)CCC2CCCN(C(=O)c3ccoc3)C2)c1` (stereo not shown), the “hERG current change (%, negative = inhibition) at 10uM” value is recorded as 24.9%.
Turning to `O=C(c1cc2ccccc2o1)N1CCN(S(=O)(=O)/C=C/c2ccccc2)CC1`, the “hERG current change (%, negative = inhibition) at 10uM” value is -30.8%.
Consider `O=c1[nH]nc(-c2ccc(F)cc2)cc1Cc1ccccc1`, for which the “hERG current change (%, negative = inhibition) at 10uM” value is on record as 3.89%.
In the case of `O=C(CN(Cc1ccccc1)S(=O)(=O)c1ccc(F)cc1)NCc1ccncc1` it was -52.3%.
As to `Cc1ccc(S(=O)(=O)NNC(=O)c2cccs2)c(C)c1`, the “hERG current change (%, negative = inhibition) at 10uM” value is recorded as 14.4%.
As for `CCOC(=O)N1CCN(C(=O)c2cccn3c(=O)c4cc(Cl)ccc4nc23)CC1`, the “hERG current change (%, negative = inhibition) at 10uM” value is -65.7%.
`COc1cc(C)nc(N2CCC(C(=O)NC3CCCCC3)CC2)n1`: the “hERG current change (%, negative = inhibition) at 10uM” value was -3.08%.
Regarding `Cc1cccc(NC(=O)CSc2nc3ccccc3c3nc(CCc4c(C)n[nH]c4C)nn23)c1`, the “hERG current change (%, negative = inhibition) at 10uM” value is listed as -9.44%.
Under `Cc1oc(-c2ccc(Cl)cc2)nc1CS(=O)CC(=O)NCCCN1CCCC(C)C1` (stereo not shown) stands -36.8%.
Consider `Cn1c(O)c(C=NC2CCN(Cc3ccccc3)CC2)c(=O)[nH]c1=O`, for which the “hERG current change (%, negative = inhibition) at 10uM” value was -26.5%.
`Cc1nc2ccc(N)cc2c(=O)n1Cc1ccc(Cl)cc1`: the “hERG current change (%, negative = inhibition) at 10uM” value came to -11.4%.
For `Nc1ccccc1NC(=O)c1ccccc1`, the “hERG current change (%, negative = inhibition) at 10uM” value came out at 2.34%.
As to `COc1cc(C(C)=O)ccc1OCC(O)CNCC1(N2CCCCC2)CCCCC1.O=C(O)C(=O)O` (stereo not shown), the “hERG current change (%, negative = inhibition) at 10uM” value came out at -42.1%.
In the case of `COCCNC(=O)C1CC(=O)N(c2ccc(OC)cc2)C1c1ccc(OC)cc1` (stereo not shown) it was 9.03%; in that of `O=C1CSC(c2ccccc2)N1CCc1ccccc1` (stereo not shown), 1.82%; in that of `COc1ccc(-c2noc(CN3CCC(Cc4ccccc4)CC3)n2)cc1`, -8.3%.
Regarding `CC1CCCC(C)N1CCNC(=O)CCn1nc(-c2ccccc2)ccc1=O` (stereo not shown), the “hERG current change (%, negative = inhibition) at 10uM” value is reported as -46.8%.
In the case of `COCc1c(C(=O)Nc2nc(C)cs2)oc2ccccc12` it was -2.57%; in that of `O=C(Cc1ccc([N+](=O)[O-])cc1)N/N=C/c1ccc([N+](=O)[O-])o1`, -64.7%.
In the case of `O=c1c2ccccc2nc(SCc2ccc([N+](=O)[O-])cc2)n1-c1ccccc1` it was 10.9%; in that of `COc1ccc(C2=CC(=O)CC(c3ccc(F)cc3)C2)cn1` (stereo not shown), -61.1%; in that of `O=C(CSc1nnc(COc2ccccc2Cl)o1)NC(=O)NCc1ccco1`, -8.18%.
Under `Cc1cc(C)cc(NC(=O)CN2CCCN(S(=O)(=O)c3ccc(Br)s3)CC2)c1` stands -6.01%; under `COc1c(O)ccc2c1-c1c3c(cc4c1C(C2)N(C)CC4)OCO3` (stereo not shown), -28.7%; under `Cc1ccc(SCC(=O)OCC(=O)N(CC(C)C)C2CCS(=O)(=O)C2)cc1C` (stereo not shown), -4.29%.
`Cc1ccc(C)c2[nH]c(=O)c(CN(CC3CCCO3)C(=S)NCc3ccco3)cc12` (stereo not shown): the “hERG current change (%, negative = inhibition) at 10uM” value was -24.3%.
On to `CCOC(=O)C1CCCN(CCC(=O)Nc2cccc(C)c2)C1.Cl` (stereo not shown), for which the “hERG current change (%, negative = inhibition) at 10uM” value stood at -24.5%.
In the case of `CC1(C)Cc2cccc(OCC(=O)N3CCN(c4ccccc4)CC3)c2O1`, the “hERG current change (%, negative = inhibition) at 10uM” value is given as -45.6%.
Take `COc1cccc(NC(=S)N/N=C2\CC(C)(C)Oc3ccc(O)cc32)c1`: the “hERG current change (%, negative = inhibition) at 10uM” value stood at 3.3%.
Take `O=C(Nc1cccc(C(F)(F)F)c1)NC1CCCCC1`: the “hERG current change (%, negative = inhibition) at 10uM” value is -3.18%.
In the case of `Cc1ccc(C2CC(c3ccc(NS(C)(=O)=O)cc3)=NN2C(=O)c2ccco2)cc1` (stereo not shown) it was -78.5%; in that of `OC(CNCCc1ccc(Cl)cc1)COc1cc(Cl)ccc1Cl` (stereo not shown), -56.6%.
Turning to `CN(C)c1ccc(CNn2cnnc2SCC(=O)NC(C)(C)C)cc1`, the “hERG current change (%, negative = inhibition) at 10uM” value stood at 23.4%.
Under `COc1ccc(S(=O)(=O)NCC(=O)N(CC(=O)NCc2ccco2)Cc2ccc(F)cc2)cc1` stands 1.94%; under `Cc1cc(NC(=O)CSc2nc(-c3ccc(Cl)cc3)cs2)no1`, -5.45%; under `Oc1ccc(CCc2n[nH]c(=S)n2-c2ccc(F)cc2)cc1`, -22.2%.
As to `Nc1[nH]nc2nc3ccccc3cc12`, the “hERG current change (%, negative = inhibition) at 10uM” value is given as 23%.
`COc1ccc(NC(=O)Cn2c(=O)oc3cc(S(=O)(=O)N4CCCC4)ccc32)cc1`: the “hERG current change (%, negative = inhibition) at 10uM” value is recorded as 5.26%.
Under `COc1cccc(OC)c1OCCN1CCN(C(=O)c2ccco2)CC1.Cl` stands -16.2%; under `COc1ccc(C(c2c(NC(=O)c3ccco3)sc(C)c2C)N2CCOCC2)cc1OC` (stereo not shown), -15%; under `Cc1cccc(C)c1OCC(O)CN1CCN(c2ccccc2)CC1.Cl` (stereo not shown), -53.1%.
`COc1cccc(-c2cn(C[C@H]3CC[C@@H]([C@@H]4CC[C@H](Cn5cc(-c6cccc(OC)c6)nn5)O4)O3)nn2)c1`: the “hERG current change (%, negative = inhibition) at 10uM” value is -72.7%.
`COC(=O)c1ccc(CN2CCC(n3nccc3NC(=O)C3CCCC3)CC2)cc1`: the “hERG current change (%, negative = inhibition) at 10uM” value is given as -67.7%.
On to `Cn1c(N2CCCC2)nc2c1c(=O)n(Cc1ccc(Cl)cc1)c(=O)n2C`, for which the “hERG current change (%, negative = inhibition) at 10uM” value is -68.6%.
With `Cc1nc(/N=C(\N)NC(=O)NC2CCCCC2)nc2ccccc12`, the “hERG current change (%, negative = inhibition) at 10uM” value stood at -21%.
Under `COc1ccc(CC2(CO)CCN(Cc3ccc4c(c3)CCO4)CC2)cc1` stands -65.7%.
`COc1ccc2c(c1OC)CN1CCc3cc4c(cc3[C@H]1C2)OCO4`: the “hERG current change (%, negative = inhibition) at 10uM” value was -1.81%.
As to `Cc1ccc(/C(O)=C2/C(=O)C(=O)N(CCN3CCOCC3)C2c2cccs2)cc1` (stereo not shown), the “hERG current change (%, negative = inhibition) at 10uM” value is reported as 8.67%.
For the molecule `N#CCCn1cc(C=C2C(=O)NC(=O)NC2=O)c(-c2ccccc2)n1`, the “hERG current change (%, negative = inhibition) at 10uM” value is on record as 25.2%.
As to `COCC(C)OC(=O)c1c(N)n(CCCN2CCOCC2)c2nc3ccccc3nc12` (stereo not shown), the “hERG current change (%, negative = inhibition) at 10uM” value worked out at -9.69%.
On to `CCOC(=O)C1CCN(S(=O)(=O)c2cc(C(=O)OC)n(C)c2)CC1`, for which the “hERG current change (%, negative = inhibition) at 10uM” value is reported as -8.49%.
As for `Cc1cc(C)c(S(=O)(=O)N2CCN(C(=O)C3CCCO3)CC2)c(C)c1` (stereo not shown), the “hERG current change (%, negative = inhibition) at 10uM” value stood at -17.1%.
Turning to `Cc1ccc(N2CCN(CCc3nc4cc(NC(=O)c5ccco5)ccc4n3C)CC2)cc1`, the “hERG current change (%, negative = inhibition) at 10uM” value is -70.7%.
Consider `O=C(CSc1ccc(Cl)cc1)Nc1ccc(N2CCN(c3ccccc3)CC2)c(F)c1`, for which the “hERG current change (%, negative = inhibition) at 10uM” value was determined as 24.9%.
In the case of `c1ccc(CNc2ncnc3sccc23)cc1` it was 9.9%; in that of `O=C(NCc1ccccn1)C1CCCN(S(=O)(=O)c2ccccc2)C1` (stereo not shown), 10.9%; in that of `COCC1CCCCN1C(=O)c1ccc(OC2CCN(Cc3ccccn3)CC2)cc1` (stereo not shown), 1.34%.
